Bioassay records (PubChem)
HT1080-NT tox – qHTS for induction of synthetic lethality in tumor cells producing 2HG: qHTS for the HT-1080-NT fibrosarcoma cell line. Potency, µM (top dose mostly 46.1 µM), for inactives: at the highest dose activity, negative = less viability, usual class: cytotoxic. HT-1080-NT fibrosarcoma viability, CellTiter-Glo ATP luminescence, 48 h. hit rate 1.6% among 360,000;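 also: NT is the 2HG producing partner of a matched IDH1 knockdown line; potency is read from the fitted curve at half-maximal effect; 0% = DMSO-treated cells and -100% = media-only wells without cells; nearly all actives have a fitted effect of over 55% in size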
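HT-1080-NT; 750 cells/well; 5% FBS RPMI; 48 h compound, 37 degrees C; CellTiter-Glo luminescence; curve fitting and curve-class assignment.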
TGFb SMAD3 inh – qHTS for Inhibitors of TGF-b; Potency, µM (doses to about 46.1 µM), for the others: top-dose activity, negative = inhibition, actives largely listed as inhibitors; hit rate 1.2% among 410,000; HepG2 CAGA-GFP TGF-b/SMAD3 reporter, GFP fluorescence, 18 h; TGF-beta stimulated, 500 pg/mL final; AID 588855, 2011; also: potency is read from the fitted curve at half-maximal effect; % is scaled to controls: 0 for no effect and ±100 for the full control effect; nearly all actives have a fitted effect of over 65% in size
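Cell-based qHTS in HEPG2 carrying a CAGA-GFP Smad reporter; compounds added before 500 pg/mL final TGF-beta, 18 h incubation at 37 degrees C, GFP fluorescence quantified per cell by imaging cytometry.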
IL1B secr inh – qHTS for Inhibitors of Inflammasome Signaling: IL-1-beta AlphaLISA Primary Screen | THP-1 LPS/ATP IL-1B secretion, AlphaLISA, 16 h; active compounds read low | activity change, % at 57.5 µM | hit rate 4.7% among 360,000 | AID 743279, 2014; in the data active = activity change below about -50%; inconclusive = mostly about -30% to -49%; also: % is scaled to controls: 0 for no effect and ±100 for the full control effect
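THP-1 cells pretreated 1 hr with compounds (up to 57.5 uM final), then stimulated with LPS (250 ng/mL final) plus ATP (1.25 mM final); secreted IL-1B measured by AlphaLISA after 16 hr, decreased signal indicating inhibition.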
HT1080 IDH1KD tx – qHTS for induction of synthetic lethality in tumor cells producing 2HG: qHTS for the HT-1080-IDH1KD cell line; HT-1080 IDH1 knockdown viability, ATP luminescence, 48 h; hit rate 2% among 360,000; Potency, µM (titrated, usually from 46.1 µM), without a hit: at the top dose activity, negative = toxicity, usual class: cytotoxic;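 also: potency is read from the fitted curve at half-maximal effect; 0% = DMSO wells and -100% = cell-free medium wells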
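Luminescent ATP read-out (CellTiter-Glo, 10 min at room temperature) after 48 h compound exposure at 37 °C gave viability of IDH1-knockdown HT-1080 cells. Activity was normalised to DMSO and cell-free wells, then fitted as concentration-response curves.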
Giardia kill – Small Molecules that selectively kill Giardia lamblia: qHTS; Giardia lamblia trophozoite viability; activity change, % at 7.66 µM, hits read low; AID 540267, 2011; hit rate 0.15% among 340,000; in the data active = activity change below about -80%; inconclusive = between about -30% and that limit;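 also: parasites exposed to compound for two days anaerobically before the ATP read; % is scaled to controls: 0 for no effect and ±100 for the full control effect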
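Trophozoite viability was measured as ATP-dependent luminescence, read 15-30 min after reagent addition. Before that, parasites at 100 cells/well were exposed to compounds for 48 h, anaerobically, at 37 deg C.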
HepG2 tox – qHTS for Inhibitors of TGF-b: Cytotox Counterscreen; HepG2 CAGA-GFP viability, ATP luminescence, 18 h; hit rate 0.76% among 410,000; Potency, µM (highest dose often 46.1 µM), without a hit: top-dose activity change, negative = cytotoxicity, most hits filed as cytotoxic; also: potency is read from the fitted curve at half-maximal effect
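CellTiter-Glo luminescence gave cytotoxicity after 18 hours at 37 degrees C. The cells were HepG2 CAGA-GFP in 1% FBS DMEM, stimulated with 500 pg/mL TGF-beta after compound addition. %Activity was normalised to no-cell wells (complete cell-killing) and DMSO (no toxicity), and curves were fitted and classified.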
An asterisk follows results filed as active; ? = inconclusive; · = no result shown; ! = not confirmed by another sample; [ ] = remark or other dose. Compounds with a hit are over-represented: about 6.5% of the library has one in this group of screens. Unless noted, calls follow the shape of the dose curve; as a rule, active = well fitted curve in the direction sought with a large enough effect; inconclusive = small, poorly fitted or top-dose-only effect, or another doubt; inactive = no such curve, though single readings can be large; an effect the other way counts as inactive or inconclusive.

SMILES	HT1080-NT tox	TGFb SMAD3 inh	IL1B secr inh	HT1080 IDH1KD tx	Giardia kill	HepG2 tox
Cc1cc2cc(C(c3nnnn3Cc3ccco3)N3CCc4ccccc43)c(=O)[nH]c2cc1C (stereo not given)	-16%	?	6	-25%	-12	-7%
CC1=C(C(=O)N(C(C)C)C(C)C)CC(CC(=O)NCc2cccc3ccccc23)C(=O)N1Cc1ccc(F)cc1 (stereo not given)	?	?	-68*	?	·	2%
CCOC(=O)c1c(NC(=S)N2CCCCC2)sc2c1CCN(C(=O)OCC)C2	?	?	·	?	7	-61%
CN1CCN(CCCN2c3ccccc3Sc3ccc(S(=O)(=O)N(C)C)cc32)CC1	18µM*	?	-106*	12µM*	-6	11µM*
Cc1ccc(OCC(=O)c2ccc(Cl)s2)c([N+](=O)[O-])n1	1%	-8%	-73*	5%	-15	2%
COc1ccc(NC(=O)C2=Cc3cccc(OC)c3OC2)cc1	6%	0%	-5	6%	6	-21%
CCOc1ccc2nc(N3CCCC(C(=O)NCCCN4CCCCC4)C3)sc2c1 (stereo not given)	18µM*	-4%	0	?	25	-35%
CN1C(=O)C2ON(c3ccccc3)C(c3cccs3)C2C1=O (stereo not given)	11%	7%	-7	5%	3	7%
CC1(C)N=C(SCC(=O)Nc2ccccc2)C(c2ccc(Cl)cc2)=N1	-16%	-30%	-93*	-24%	-7	-8%
CCCCCC(C(=O)O)C(C)CC(=O)NC1CCCCC1 (stereo not given)	9%	-4%	16	11%	4	4%
CC(C)C(=O)Nc1csc(C(F)(F)F)c1-c1ccccc1	11%	5%	17	7%	16	14%
O=C(NC(=S)Nc1ccc(Cc2ccncc2)cc1)c1ccccc1Cl	20%	-22%	-21	19%	-2	6%
COc1cccc(CNc2ccc3[nH]c(=O)[nH]c3c2)c1OCc1ccc(F)cc1	-28%	-15%	-27	1%	5	5%
O=C(/C=C/c1cn(CC(O)CN2CCCCC2)c2ccccc12)c1ccccc1 (stereo not given)	?	?	-87*	16µM*	-10	5%
COc1ccc(NC(=O)CSc2nnc3ccc(-c4ccccn4)nn23)cc1	11%	0%	-6	16%	3	2%
CCc1nc(NCCCn2ccnc2)c2oc3ccccc3c2n1	-3%	-3%	-18	-6%	-10	-10%
CCCN(CCC)CC(O)Cn1cc(/C=C/C(=O)c2ccccc2)c2ccccc21 (stereo not given)	?	?	-86*	15µM*	-19	13µM*
c1ccc(Cn2nnc3c(N4CCc5ccccc5C4)ncnc32)cc1	17%	-17%	-11	9%	-25	-26%
COc1ccc(N(Cc2cccs2)C(=O)COc2cccc(C)c2C)cc1	·	?	·	·	·	-16%
COc1ccc(CNC(=O)COc2ccc(F)cc2)cc1	11%	15%	25	6%	16	7%
CCOC(=O)c1nnc(-c2ccccc2)o1	19%	3%	0	9%	30	-11%
CCCCn1c(N)c(S(=O)(=O)c2ccc(C)cc2)c2nc3ccccc3nc21	?	?	-81*	?	-10	-39%
O=C(Cn1cccc1C(=O)c1ccccc1)NCc1ccc(Cl)cc1	5%	-8%	37	0%	18	-10%
COc1ccccc1-c1cn[nH]c1-c1ccc(OCc2ccccc2F)cc1O	?	?	-101*	?	0	22µM*
Cc1ccc2nc(NC(=O)C3CCN(S(=O)(=O)c4cccnc4)CC3)sc2c1	-1%	-11%	-16	-11%	8	-11%
SMILES	HT1080-NT tox	TGFb SMAD3 inh	IL1B secr inh	HT1080 IDH1KD tx	Giardia kill	HepG2 tox
O=C(COc1nsnc1N1CCOCC1)N/N=C/c1ccccc1O	?	-11%	48	15µM*	6	-54%
Cc1ccc(NC(=O)COC(=O)Cn2ccc(C(F)(F)F)n2)cc1Cl	-2%[9.24 µM]	-4%	-3	15%	7	3%
Cc1cccc(NC(=O)Cc2ccc(-n3c(C)nc4cccnc43)cc2)c1C	·	-1%	·	·	·	-8%
COc1ccccc1-n1c(=O)c(C#N)c(-c2ccc([N+](=O)[O-])cc2)c2cc(C(=O)c3cc(F)ccc3O)cnc21	15%	5%	-2	4%	-6	2%
CCN1CCN(C(=O)N(CC(=O)Nc2ccc(C(N)=O)cc2)S(=O)(=O)c2ccc(C)cc2)CC1	-4%	8%	-2	0%	4	16%
COc1ccc(/C=N/NC(=O)c2cccc(OC(F)(F)C(F)F)c2)c(OC)c1OC	4%	-12%	-2	12%	-2	-5%
COc1cc([N+](=O)[O-])ccc1NC(=O)NCC1CCN(Cc2ccc(Cl)cc2)CC1	?	0%	-79*	?	-1	-12%
NS(=O)(=O)c1ccc(N/N=C/c2cn(-c3ccccc3)nc2-c2cccs2)cc1	23µM*	10µM*	-61*	21µM*	-9	11µM*
O=C(O)c1ccc(-c2sc(Nc3ccccc3)n[n+]2-c2ccc(F)cc2)cc1	0%	-29%	31	-2%	-25	-3%
Cc1[nH]c2ccccc2c1C(=O)C(C)OC(=O)c1ccc([N+](=O)[O-])o1 (stereo not given)	?	?	-62*	?	?	-40%
COc1ccc(C)cc1S(=O)(=O)NCc1cccs1	0%	?	-11	-4%	4	0%
COc1ccc(/C(C)=N/Nc2ncc(Cl)cc2Cl)c(O)c1	4.6µM*	-26%	-18	?	11	-36%
CCN1C(Nc2ccccc2)=NC[C@@H]1C	-1%	7%	18	4%	-20	-6%
CC1NC(=O)NC1CCCCCC(=O)Nc1ccc(F)c(Cl)c1 (stereo not given)	-1%	6%	-116*	-5%	4	-1%
COc1ccc(C(=O)NC(=S)Nc2ccc(Cc3ccncc3)cc2)cc1	18µM*	-26%	-64*	21µM*	31	-17%
CCOC(=O)N1CCc2c(sc3c2c(=O)n(-c2ccc(CC)cc2)c(=O)n3Cc2ccc(F)cc2Cl)C1	·	0%	·	·	·	6%
C=CCc1cc(Cl)ccc1OCCCNC(C)C	?	-11%	-59*	-26%	0	-33%
Clc1nc(-c2ccccn2)nc2scc(-c3ccccc3)c12	?	?	-60*	?	?	2%
CCOC(=O)c1ccc(N2C(=O)c3n[nH]c(C)c3C2c2ccc(OC)cc2OC)cc1 (stereo not given)	-21%	?	-58*	-22%	27	-55%
CCc1ccc2c(c1)c1nc(C)sc1n2CC	-3%	2%	-7	-2%	2	1%
